Assay outcomes from PubChem BioAssay.
This is one part of a sample in which hits are shown more often than they occur.
miR-122 inh = miR-122 sensor activation; Huh7 psiCHECK-miR122 Renilla luciferase sensor, 48 h; activation, % at 12.5 µM; hit rate 0.14% among 340,000;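 active = mean activation of 30% or more, with every replicate also reaching 30%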;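 note: 0% = median of neutral control wells and 100% = median of positive control wells; higher luciferase signal means stronger suppression of miR-122 activity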
* marks the source's active call; other numbers are inactive results.

SMILES | miR-122 inh
CCC(=O)N(C)C[C@@H]1Oc2ncc(C#Cc3ccc(OC)cc3)cc2C(=O)N([C@@H](C)CO)C[C@H]1C | -2
C[C@H]1CN([C@@H](C)CO)C(=O)c2cc(Br)cnc2O[C@H]1CN(C)CC1CCOCC1 | 12
CN1C(=O)c2cc(NC(=O)C3CC3)ccc2OC[C@H]2O[C@H](CC(=O)NCc3cccc(F)c3)CC[C@H]21 | -117
C[C@H](O)C#Cc1cnc2c(c1)C(=O)N([C@@H](C)CO)C[C@@H](C)[C@@H](CN(C)Cc1cncnc1)O2 | 1
C[C@H](CO)N1C[C@H](C)[C@H](CN(C)C(=O)Cc2cccnc2)Oc2cc(-c3cncnc3)ccc2S1(=O)=O | -3
C[C@@H]1CN([C@H](C)CO)C(=O)c2cc(-c3cccc(F)c3)cnc2O[C@H]1CN(C)Cc1cncnc1 | -5
COc1cc(C(=O)Nc2ccc(S(=O)(=O)N3CCCCC3C)cc2)cc(OC)c1OC (stereo not given) | 46*
CN(C)c1ccc(/C=C/c2ccc3ccccc3[n+]2C)cc1 | 49*
COc1ccc(CN(C)C[C@H]2Oc3c(NC(=O)NC4CCCCC4)cccc3C(=O)N([C@H](C)CO)C[C@@H]2C)cc1 | -255
C[C@@H]1CN([C@@H](C)CO)S(=O)(=O)c2ccc(C3=CCCC3)cc2O[C@@H]1CN(C)C(=O)c1ccc(F)cc1 | 37*
C[C@H](CO)N1C[C@H](C)[C@H](CN(C)C(=O)CC2CC2)Oc2cc(C3=CCCCC3)ccc2S1(=O)=O | -3
COc1ccc(S(=O)(=O)N(C)C[C@H]2Oc3ccc(NC(=O)Nc4ccc(C(F)(F)F)cc4)cc3C(=O)N([C@H](C)CO)C[C@H]2C)cc1 | -136
C[C@H](CO)N1C[C@H](C)[C@@H](CN(C)Cc2ccccc2)Oc2ncc(-c3cncnc3)cc2C1=O | -4
C[C@@H]1CN([C@H](C)CO)C(=O)c2cc(C#Cc3ccccc3F)cnc2O[C@@H]1CN(C)S(=O)(=O)c1ccccc1 | 3
CO[C@H]1CN(C)C(=O)c2cc(NC(=O)c3ccc(F)cc3)ccc2OC[C@H](C)N(C)C[C@H]1C | 1
C[C@@H]1CN([C@@H](C)CO)C(=O)c2cc(-c3ccncc3)cnc2O[C@@H]1CN(C)C(=O)c1ccccc1F | 1
COc1cccc(C#Cc2ccc3c(c2)O[C@H](CN(C)C(=O)CN2CCOCC2)[C@H](C)CN([C@@H](C)CO)S3(=O)=O)c1 | -28
C[C@@H]1CN([C@H](C)CO)C(=O)c2cc(C#Cc3cccnc3)cnc2O[C@H]1CN(C)S(C)(=O)=O | -1
COc1ccc(C#Cc2cnc3c(c2)C(=O)N([C@@H](C)CO)C[C@H](C)[C@H](CN(C)CC2CCCC2)O3)cc1 | 11
C[C@@H]1CN([C@H](C)CO)C(=O)c2cc(C#CC3(O)CCCC3)cnc2O[C@@H]1CN(C)Cc1ccncc1 | -5
C[C@H](CO)N1C[C@H](C)[C@H](CN(C)C(=O)c2cccc(F)c2)Oc2ncc(/C=C/c3ccccc3)cc2C1=O | -3
C[C@@H]1CN([C@H](C)CO)C(=O)c2cc(C3=CCCCC3)cnc2O[C@@H]1CN(C)C(=O)Cc1ccccc1 | 0
O=C(c1cccnc1)N1C[C@H]2[C@@H](c3ccccc31)[C@H](CO)N2C(=O)C1CCCC1 | 40*
C[C@@H]1CN([C@H](C)CO)S(=O)(=O)c2ccc(-c3ccccc3)cc2O[C@H]1CN(C)Cc1cncnc1 | -16
C[C@H](CO)N1C[C@H](C)[C@H](CN(C)Cc2ccncc2)Oc2ncc(C#CC(C)(C)O)cc2C1=O | 3
SMILES | miR-122 inh
COc1cccc(-c2ccc3c(c2)O[C@@H](CN(C)CC2CC2)[C@@H](C)CN([C@@H](C)CO)S3(=O)=O)c1 | 4
COCC(=O)N(C)C[C@H]1Oc2ncc(C#Cc3ccccc3OC)cc2C(=O)N([C@H](C)CO)C[C@@H]1C | 4
Cc1ccsc1/C=N/n1c(-c2ccco2)n[nH]c1=S | 39*
CCCCCCCCCCCCCCCC[n+]1ccccc1 | 49*
CCCNC(=O)N(C)C[C@@H]1Oc2ncc(C#C[C@@H](C)O)cc2C(=O)N([C@@H](C)CO)C[C@@H]1C | 9
Cc1ccc(-c2cnc3c(c2)C(=O)N([C@H](C)CO)C[C@H](C)[C@@H](CN(C)C(=O)c2ccncc2)O3)cc1 | -8
COc1cccc(NC(=O)N(C)C[C@H]2Oc3cc(-c4cccc(C(=O)N(C)C)c4)ccc3S(=O)(=O)N([C@@H](C)CO)C[C@@H]2C)c1 | -44
COc1ccc(NS(=O)(=O)c2cc(NC(=O)c3ccc(Cl)cc3)ccc2N2CCOCC2)cc1 | -102
COc1ccc(-c2cnc3c(c2)C(=O)N([C@H](C)CO)C[C@H](C)[C@H](CN(C)C(=O)C2CCOCC2)O3)cc1 | -4
C[C@@H]1CN([C@@H](C)CO)S(=O)(=O)c2ccc(C#CC3CC3)cc2O[C@@H]1CN(C)C(=O)C1CC1 | 15
CCC(=O)N(C)C[C@H]1Oc2ncc(C#C[C@@H](C)O)cc2C(=O)N([C@H](C)CO)C[C@H]1C | -5
C[C@H]1CN([C@@H](C)CO)C(=O)c2cccc(NC(=O)C3CCCCC3)c2O[C@@H]1CN(C)Cc1ccc(C(F)(F)F)cc1 | -94
COc1ccc(/C=C/C(=O)c2ccc[nH]2)c(OC)c1OC | 32*
C[C@H]1CN([C@@H](C)CO)C(=O)c2cc(C#CC3(O)CCCC3)cnc2O[C@H]1CN(C)C(=O)C1CCCCC1 | -1
C[C@H](CO)N1C[C@H](C)[C@@H](CN(C)Cc2ccc(-c3ccccc3)cc2)Oc2ccc(NC(=O)Cc3ccccc3)cc2CC1=O | 35*
COCC#Cc1ccc2c(c1)O[C@H](CN(C)C(=O)COC)[C@@H](C)CN([C@H](C)CO)S2(=O)=O | 1
CC(=O)Nc1ccc(C(=O)Nc2ccc(S(=O)(=O)NCC3CCCO3)cc2)cc1 (stereo not given) | -97
C[C@H]1CN([C@@H](C)CO)C(=O)c2cc(-c3cccc(F)c3)cnc2O[C@@H]1CN(C)C(=O)C1CCOCC1 | -3
COc1ccc(C#Cc2ccc3c(c2)O[C@H](CN(C)C(=O)CN2CCOCC2)[C@@H](C)CN([C@@H](C)CO)S3(=O)=O)cc1 | 43*
C[C@@H]1CN([C@H](C)CO)S(=O)(=O)c2ccc(C#C[C@@H](C)O)cc2O[C@@H]1CN(C)C(=O)Cc1ccccn1 | -4
O=C(Nc1nc(-c2cc3ccccc3o2)cs1)c1ccc(S(=O)(=O)N2CCCC2)cc1 | 52*
COc1ccccc1C#Cc1ccc2c(c1)O[C@H](CN(C)Cc1cncnc1)[C@@H](C)CN([C@@H](C)CO)S2(=O)=O | -7
C[C@H](CO)N1C[C@H](C)[C@H](CN(C)C(=O)C2CCC2)Oc2cc(-c3ccc(C(=O)N(C)C)cc3)ccc2S1(=O)=O | 55*
COc1ccccc1-c1cnc2c(c1)C(=O)N([C@@H](C)CO)C[C@@H](C)[C@H](CN(C)Cc1ccccc1)O2 | -1
Cc1ccc(-c2nc(C(Cl)Cl)c3ccccc3n2)cc1 | 61*
